Among the data in paper PMC7862700, “An all-to-all approach to the identification of sequence-specific readers for epigenetic DNA modifications on cytosine” are binding signal values, retold here.

Common to all, as to experiment: DAPPL (digital affinity profiling via proximity ligation, sequencing); 10 mM Tris-HCl pH 7.5, 50 mM NaCl, 1 mM DTT, 4% glycerol, room temperature, 30 min; GST-TFs on glutathione beads, 16-mer random dsDNA library, 0.1% formaldehyde crosslink after washing; high values mean tight binding
In one experiment the target is T1, FEV (Homo sapiens, UniProt Q99581 1-238).
T1 sequence: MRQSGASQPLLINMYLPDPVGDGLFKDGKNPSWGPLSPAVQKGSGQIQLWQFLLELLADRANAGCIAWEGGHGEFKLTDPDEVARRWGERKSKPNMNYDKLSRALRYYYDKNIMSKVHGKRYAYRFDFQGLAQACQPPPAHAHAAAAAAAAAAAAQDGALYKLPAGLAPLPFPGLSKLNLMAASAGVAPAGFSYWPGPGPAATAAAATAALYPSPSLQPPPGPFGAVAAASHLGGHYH
To be noted: protein: recombinant; tags: N-terminal GST; dsDNA, one strand shown. The method in brief: (§1)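 Human transcription factors carrying a GST fusion were produced in yeast, bound to glutathione beads, tagged with DNA barcodes and pooled together with a tag-only sample. Each pool was held with 200 nmole of a random double-stranded 16-mer DNA library in Tris/NaCl/DTT/glycerol buffer for 30 min at room temperature, then washed, crosslinked in 0.1% formaldehyde, proximity-ligated with BsaI/T4 ligase (1 h, 37 °C), PCR-amplified and sequenced on an Illumina NextSeq500. Binding signal is the read frequency of each hexamer for a given factor divided by its frequency in the tag-only sample.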

The target in the next experiment is ETV5 (Homo sapiens, UniProt P41161 1-510). The following applies: protein: recombinant; tags: N-terminal GST; dsDNA, one strand shown. A digest of the protocol:
as §1

A further experiment concerns the target HSF1 (Homo sapiens, UniProt Q00613 1-529). To be noted: protein: recombinant; tags: N-terminal GST; chain copies: 3; dsDNA, one strand shown. A digest of the protocol:
as §1

The next experiment has as its target T2, SPIC (Homo sapiens, UniProt Q8N5J4 1-248).
T2 sequence: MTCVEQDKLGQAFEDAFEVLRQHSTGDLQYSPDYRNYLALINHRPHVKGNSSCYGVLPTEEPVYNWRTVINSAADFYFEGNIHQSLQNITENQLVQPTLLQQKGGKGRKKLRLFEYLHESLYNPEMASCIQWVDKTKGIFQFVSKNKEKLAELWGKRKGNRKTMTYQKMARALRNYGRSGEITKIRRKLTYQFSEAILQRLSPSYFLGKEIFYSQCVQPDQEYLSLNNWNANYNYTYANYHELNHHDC
To be noted: protein: recombinant; tags: N-terminal GST; dsDNA, one strand shown. The method in brief: as §1

A further experiment concerns the target ELF4 (Homo sapiens, UniProt Q99607 1-663). To be noted: protein: recombinant; tags: N-terminal GST; dsDNA, one strand shown. The method in brief: as §1
In another experiment the target is T3, ELK4 (Homo sapiens, UniProt P28324-2 1-405).
T3 sequence: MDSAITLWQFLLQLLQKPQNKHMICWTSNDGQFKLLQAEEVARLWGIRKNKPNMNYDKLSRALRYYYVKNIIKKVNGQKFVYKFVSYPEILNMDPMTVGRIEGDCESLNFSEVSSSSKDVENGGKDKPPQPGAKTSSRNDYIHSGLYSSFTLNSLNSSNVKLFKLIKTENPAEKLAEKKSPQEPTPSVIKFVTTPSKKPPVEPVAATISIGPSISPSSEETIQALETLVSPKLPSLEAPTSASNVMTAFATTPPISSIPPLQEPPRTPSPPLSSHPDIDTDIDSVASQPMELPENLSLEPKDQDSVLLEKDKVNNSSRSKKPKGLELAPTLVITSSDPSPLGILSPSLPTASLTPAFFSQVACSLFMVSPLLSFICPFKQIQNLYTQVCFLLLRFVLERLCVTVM
To be noted: protein: recombinant; tags: N-terminal GST; dsDNA, one strand shown. The method in brief:
as §1

The target of the next experiment is T4, ETV2 (Homo sapiens, UniProt O00321 1-342).
T4 sequence: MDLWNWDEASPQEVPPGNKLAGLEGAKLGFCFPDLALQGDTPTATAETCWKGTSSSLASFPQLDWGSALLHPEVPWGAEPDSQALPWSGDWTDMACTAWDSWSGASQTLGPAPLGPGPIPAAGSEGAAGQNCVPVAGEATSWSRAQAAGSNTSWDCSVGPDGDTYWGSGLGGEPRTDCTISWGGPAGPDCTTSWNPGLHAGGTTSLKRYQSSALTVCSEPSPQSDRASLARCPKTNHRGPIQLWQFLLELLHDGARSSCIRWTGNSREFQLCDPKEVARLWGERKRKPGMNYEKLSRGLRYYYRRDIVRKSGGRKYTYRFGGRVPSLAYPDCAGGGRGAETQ
The following applies: protein: recombinant; tags: N-terminal GST; dsDNA, one strand shown. The method in brief: as §1

In the next experiment the target is T5, ELF3 (Homo sapiens, UniProt P78545 1-371).
T5 sequence: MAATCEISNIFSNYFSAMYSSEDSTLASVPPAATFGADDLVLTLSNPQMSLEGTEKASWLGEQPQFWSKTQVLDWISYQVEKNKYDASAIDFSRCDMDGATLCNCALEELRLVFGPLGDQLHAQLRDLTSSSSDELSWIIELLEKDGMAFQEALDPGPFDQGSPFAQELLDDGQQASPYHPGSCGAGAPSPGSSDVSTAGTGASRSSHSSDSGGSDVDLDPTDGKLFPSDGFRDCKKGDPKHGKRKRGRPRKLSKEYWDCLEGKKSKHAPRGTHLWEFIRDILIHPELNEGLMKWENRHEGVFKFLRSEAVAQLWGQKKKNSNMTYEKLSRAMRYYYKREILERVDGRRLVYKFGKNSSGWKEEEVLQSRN
To be noted: protein: recombinant; tags: N-terminal GST; dsDNA, one strand shown. The method in brief:
as §1

The target in a further experiment is CRX (Homo sapiens, UniProt O43186 1-299). To be noted: protein: recombinant; tags: N-terminal GST; dsDNA, one strand shown. A digest of the protocol: as §1
Chain of CRX (O43186 whole entry): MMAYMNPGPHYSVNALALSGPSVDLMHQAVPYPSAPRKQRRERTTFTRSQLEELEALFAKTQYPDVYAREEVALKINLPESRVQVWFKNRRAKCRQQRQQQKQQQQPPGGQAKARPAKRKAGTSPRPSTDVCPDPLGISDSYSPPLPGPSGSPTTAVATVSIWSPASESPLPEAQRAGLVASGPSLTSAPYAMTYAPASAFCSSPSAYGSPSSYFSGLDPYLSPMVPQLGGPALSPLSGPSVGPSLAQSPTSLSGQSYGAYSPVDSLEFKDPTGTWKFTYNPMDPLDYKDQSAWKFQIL
The next experiment concerns the target ETV1 (Homo sapiens, UniProt P50549 1-477). The following applies: protein: recombinant; tags: N-terminal GST; dsDNA, one strand shown. The method in brief: as §1
A further experiment concerns the target T6, ERF (Homo sapiens, UniProt P50548 1-548).
T6 sequence: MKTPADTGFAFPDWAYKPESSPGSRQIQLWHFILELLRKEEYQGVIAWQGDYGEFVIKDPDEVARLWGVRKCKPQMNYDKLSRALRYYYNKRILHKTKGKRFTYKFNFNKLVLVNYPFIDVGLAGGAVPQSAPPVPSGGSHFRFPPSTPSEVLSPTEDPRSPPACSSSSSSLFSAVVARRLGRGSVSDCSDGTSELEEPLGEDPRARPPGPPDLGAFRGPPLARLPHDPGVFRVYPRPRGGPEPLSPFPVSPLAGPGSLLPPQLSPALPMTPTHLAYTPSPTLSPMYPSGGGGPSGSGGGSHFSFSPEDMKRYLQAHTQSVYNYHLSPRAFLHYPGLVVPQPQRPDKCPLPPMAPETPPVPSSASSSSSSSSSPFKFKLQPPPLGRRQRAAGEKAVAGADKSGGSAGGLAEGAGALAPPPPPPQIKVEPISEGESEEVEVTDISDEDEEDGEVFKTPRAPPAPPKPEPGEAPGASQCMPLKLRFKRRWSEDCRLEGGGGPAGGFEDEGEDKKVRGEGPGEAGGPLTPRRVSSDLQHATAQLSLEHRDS
To be noted: protein: recombinant; tags: N-terminal GST; dsDNA, one strand shown. A digest of the protocol: as §1

The target of a further experiment is T7, ETV3L (Homo sapiens, UniProt Q6ZN32 1-361).
T7 sequence: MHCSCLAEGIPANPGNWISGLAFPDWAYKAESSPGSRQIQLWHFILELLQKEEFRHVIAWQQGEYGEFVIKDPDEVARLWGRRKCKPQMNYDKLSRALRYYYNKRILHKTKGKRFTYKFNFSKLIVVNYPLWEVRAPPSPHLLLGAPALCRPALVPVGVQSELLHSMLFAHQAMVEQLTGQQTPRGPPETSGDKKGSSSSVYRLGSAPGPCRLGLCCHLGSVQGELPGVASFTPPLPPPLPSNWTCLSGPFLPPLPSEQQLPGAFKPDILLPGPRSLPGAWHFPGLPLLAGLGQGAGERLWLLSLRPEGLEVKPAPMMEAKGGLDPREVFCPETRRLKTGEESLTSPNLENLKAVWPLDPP
The following applies: protein: recombinant; tags: N-terminal GST; dsDNA, one strand shown. A digest of the protocol:
as §1

The next experiment has as its target T8, ETS2 (Homo sapiens, UniProt P15036 1-469).
T8 sequence: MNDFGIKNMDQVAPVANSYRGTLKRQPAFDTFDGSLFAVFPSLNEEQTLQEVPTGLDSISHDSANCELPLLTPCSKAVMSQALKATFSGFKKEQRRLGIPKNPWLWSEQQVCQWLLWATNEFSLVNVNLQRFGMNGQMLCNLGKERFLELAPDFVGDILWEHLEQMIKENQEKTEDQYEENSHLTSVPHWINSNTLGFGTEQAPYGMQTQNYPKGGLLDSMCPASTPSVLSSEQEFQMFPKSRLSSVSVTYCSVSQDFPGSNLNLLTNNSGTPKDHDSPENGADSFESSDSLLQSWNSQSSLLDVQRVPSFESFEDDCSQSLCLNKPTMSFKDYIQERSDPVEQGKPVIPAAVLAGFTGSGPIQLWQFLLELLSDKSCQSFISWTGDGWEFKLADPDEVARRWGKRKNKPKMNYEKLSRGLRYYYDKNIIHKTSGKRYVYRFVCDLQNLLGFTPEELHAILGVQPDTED
The following applies: protein: recombinant; tags: N-terminal GST; dsDNA, one strand shown. A digest of the protocol: as §1

A further experiment concerns the target T9, SPDEF (Homo sapiens, UniProt O95238 1-335).
T9 sequence: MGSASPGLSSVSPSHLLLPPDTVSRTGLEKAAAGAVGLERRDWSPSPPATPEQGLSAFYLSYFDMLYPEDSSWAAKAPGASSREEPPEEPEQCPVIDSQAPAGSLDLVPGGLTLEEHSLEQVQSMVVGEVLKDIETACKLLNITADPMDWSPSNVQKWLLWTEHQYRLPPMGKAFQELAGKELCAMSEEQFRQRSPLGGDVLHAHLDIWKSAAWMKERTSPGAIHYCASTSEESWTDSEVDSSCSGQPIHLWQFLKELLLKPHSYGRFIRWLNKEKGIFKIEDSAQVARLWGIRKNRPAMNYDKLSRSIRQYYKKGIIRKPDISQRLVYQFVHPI
To be noted: protein: recombinant; tags: N-terminal GST; dsDNA, one strand shown. The method in brief:
as §1

A further experiment concerns the target T10, ETV7 (Homo sapiens, UniProt Q9Y603 1-341).
T10 sequence: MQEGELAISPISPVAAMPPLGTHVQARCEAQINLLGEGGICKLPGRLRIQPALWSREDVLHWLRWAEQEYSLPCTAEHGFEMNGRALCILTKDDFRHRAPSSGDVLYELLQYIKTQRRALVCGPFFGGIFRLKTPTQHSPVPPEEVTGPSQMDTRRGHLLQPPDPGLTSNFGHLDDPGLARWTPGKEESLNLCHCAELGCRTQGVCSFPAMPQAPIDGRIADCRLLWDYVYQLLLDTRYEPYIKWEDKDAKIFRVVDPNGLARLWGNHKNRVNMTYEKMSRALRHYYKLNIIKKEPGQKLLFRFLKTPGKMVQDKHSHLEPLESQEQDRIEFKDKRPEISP
To be noted: protein: recombinant; tags: N-terminal GST; dsDNA, one strand shown. A digest of the protocol: as §1

A further experiment addresses T11, ELF5 (Homo sapiens, UniProt Q9UKW6-2 1-255).
T11 sequence: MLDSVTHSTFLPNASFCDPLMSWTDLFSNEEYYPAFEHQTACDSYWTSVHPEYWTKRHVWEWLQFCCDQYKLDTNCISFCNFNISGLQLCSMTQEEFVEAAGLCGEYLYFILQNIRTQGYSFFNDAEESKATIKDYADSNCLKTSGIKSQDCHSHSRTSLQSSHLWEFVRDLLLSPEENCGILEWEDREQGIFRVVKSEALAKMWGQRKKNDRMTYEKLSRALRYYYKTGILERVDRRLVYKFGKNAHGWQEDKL
The following applies: protein: recombinant; tags: N-terminal GST; dsDNA, one strand shown. The method in brief: as §1

The target in another experiment is T12, ETV3 (Homo sapiens, UniProt P41162-2 1-143).
T12 sequence: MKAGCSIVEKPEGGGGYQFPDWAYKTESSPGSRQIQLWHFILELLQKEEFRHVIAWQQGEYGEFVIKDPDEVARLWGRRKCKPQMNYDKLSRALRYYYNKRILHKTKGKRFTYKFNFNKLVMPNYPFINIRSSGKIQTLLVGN
The following applies: protein: recombinant; tags: N-terminal GST; dsDNA, one strand shown. The method in brief: as §1

The next experiment concerns the target ETV6 (Homo sapiens, UniProt P41212 1-452). To be noted: protein: recombinant; tags: N-terminal GST; dsDNA, one strand shown. A digest of the protocol:
as §1

Chain of ETV5 (P41161 whole entry): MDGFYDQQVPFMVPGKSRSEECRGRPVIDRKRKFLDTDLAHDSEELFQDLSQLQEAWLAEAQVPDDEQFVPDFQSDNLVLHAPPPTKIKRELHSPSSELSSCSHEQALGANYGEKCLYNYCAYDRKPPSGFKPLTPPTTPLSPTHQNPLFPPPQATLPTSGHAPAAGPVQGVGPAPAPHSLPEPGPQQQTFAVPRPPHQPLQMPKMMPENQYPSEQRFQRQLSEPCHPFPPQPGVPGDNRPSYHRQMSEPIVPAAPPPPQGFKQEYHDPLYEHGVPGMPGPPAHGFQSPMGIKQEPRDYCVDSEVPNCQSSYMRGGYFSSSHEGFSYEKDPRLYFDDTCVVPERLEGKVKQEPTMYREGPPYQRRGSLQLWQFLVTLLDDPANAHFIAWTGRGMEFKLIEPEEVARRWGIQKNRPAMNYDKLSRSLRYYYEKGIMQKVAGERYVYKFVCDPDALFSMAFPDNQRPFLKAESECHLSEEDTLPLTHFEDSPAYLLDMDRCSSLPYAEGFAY
Chain of HSF1 (Q00613 whole entry): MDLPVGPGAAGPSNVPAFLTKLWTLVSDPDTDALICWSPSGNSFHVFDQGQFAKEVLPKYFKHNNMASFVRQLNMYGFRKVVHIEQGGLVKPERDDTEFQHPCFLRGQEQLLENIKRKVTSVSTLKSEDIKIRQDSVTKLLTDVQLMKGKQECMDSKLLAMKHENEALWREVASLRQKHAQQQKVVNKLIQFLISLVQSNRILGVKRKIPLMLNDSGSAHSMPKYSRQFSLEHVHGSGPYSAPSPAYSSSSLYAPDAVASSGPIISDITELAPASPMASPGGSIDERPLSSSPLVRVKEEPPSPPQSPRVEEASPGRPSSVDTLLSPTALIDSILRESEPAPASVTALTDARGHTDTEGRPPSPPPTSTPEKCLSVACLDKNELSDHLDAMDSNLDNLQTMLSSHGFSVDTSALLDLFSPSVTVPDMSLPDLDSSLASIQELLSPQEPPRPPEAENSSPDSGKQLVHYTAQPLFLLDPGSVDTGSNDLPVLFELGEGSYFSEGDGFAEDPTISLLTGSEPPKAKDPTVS
Chain of ETV6 (P41212 whole entry): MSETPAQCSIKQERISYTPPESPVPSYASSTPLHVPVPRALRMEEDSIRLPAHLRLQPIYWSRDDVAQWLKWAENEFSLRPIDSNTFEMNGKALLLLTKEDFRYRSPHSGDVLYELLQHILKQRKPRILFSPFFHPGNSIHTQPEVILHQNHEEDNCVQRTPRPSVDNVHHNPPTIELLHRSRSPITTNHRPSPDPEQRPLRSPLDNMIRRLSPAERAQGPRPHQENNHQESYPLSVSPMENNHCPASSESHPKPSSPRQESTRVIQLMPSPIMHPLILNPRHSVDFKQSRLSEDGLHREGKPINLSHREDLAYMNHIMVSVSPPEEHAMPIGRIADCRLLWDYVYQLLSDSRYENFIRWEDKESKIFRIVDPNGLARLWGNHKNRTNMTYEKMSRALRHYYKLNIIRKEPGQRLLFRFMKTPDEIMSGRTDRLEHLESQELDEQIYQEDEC
Chain of ETV1 (P50549 whole entry): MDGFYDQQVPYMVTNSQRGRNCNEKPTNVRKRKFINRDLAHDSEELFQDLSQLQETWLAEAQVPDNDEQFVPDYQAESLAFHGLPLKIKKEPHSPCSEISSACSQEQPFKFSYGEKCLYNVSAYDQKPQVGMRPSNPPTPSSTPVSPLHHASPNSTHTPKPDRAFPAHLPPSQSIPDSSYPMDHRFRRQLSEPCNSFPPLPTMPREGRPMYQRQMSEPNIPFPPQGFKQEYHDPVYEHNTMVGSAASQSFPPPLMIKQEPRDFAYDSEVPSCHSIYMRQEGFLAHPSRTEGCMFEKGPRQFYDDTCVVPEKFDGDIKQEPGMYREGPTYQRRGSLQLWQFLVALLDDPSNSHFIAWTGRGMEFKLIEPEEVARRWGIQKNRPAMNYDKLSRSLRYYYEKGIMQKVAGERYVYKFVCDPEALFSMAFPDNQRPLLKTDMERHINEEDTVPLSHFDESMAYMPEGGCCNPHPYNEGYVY
Chain of ELF4 (Q99607 whole entry): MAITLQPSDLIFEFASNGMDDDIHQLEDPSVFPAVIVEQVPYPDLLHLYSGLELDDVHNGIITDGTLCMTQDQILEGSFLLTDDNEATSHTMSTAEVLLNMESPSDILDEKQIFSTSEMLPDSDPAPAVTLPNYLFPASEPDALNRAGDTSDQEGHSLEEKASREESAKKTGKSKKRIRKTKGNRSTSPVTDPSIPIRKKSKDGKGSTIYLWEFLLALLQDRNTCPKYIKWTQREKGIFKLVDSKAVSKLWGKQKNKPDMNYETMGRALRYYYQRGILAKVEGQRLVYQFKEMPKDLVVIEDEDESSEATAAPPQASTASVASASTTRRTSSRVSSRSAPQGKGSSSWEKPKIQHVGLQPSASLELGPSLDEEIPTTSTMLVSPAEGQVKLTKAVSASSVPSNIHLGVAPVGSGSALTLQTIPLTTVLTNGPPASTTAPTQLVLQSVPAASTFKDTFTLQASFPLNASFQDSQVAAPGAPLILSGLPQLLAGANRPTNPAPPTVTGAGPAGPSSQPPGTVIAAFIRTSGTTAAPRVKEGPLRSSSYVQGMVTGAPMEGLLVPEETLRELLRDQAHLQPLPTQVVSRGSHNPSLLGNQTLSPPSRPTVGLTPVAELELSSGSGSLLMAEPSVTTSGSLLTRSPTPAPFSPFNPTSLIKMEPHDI

Turning to GCCTTG, the binding signal in the experiment with FEV is 1.13 fold enrichment (6-mer frequency, TF over GST control); in the experiment with ETV5, 1.34 fold enrichment (6-mer frequency, TF over GST control); with HSF1, 1.06 fold enrichment (6-mer frequency, TF over GST control); in the experiment with SPIC, 1.31 fold enrichment (6-mer frequency, TF over GST control); in the experiment with ELF4 it was 1.21 fold enrichment (6-mer frequency, TF over GST control); with ELK4 it was 1.17 fold enrichment (6-mer frequency, TF over GST control). Moreover, the binding signal in the experiment with ETV2 is 1.09 fold enrichment (6-mer frequency, TF over GST control); with ELF3 it was 1.23 fold enrichment (6-mer frequency, TF over GST control); with CRX it was 1.05 fold enrichment (6-mer frequency, TF over GST control); with ETV1, 1.18 fold enrichment (6-mer frequency, TF over GST control); with ERF, 1.16 fold enrichment (6-mer frequency, TF over GST control); with ETV3L, 1.34 fold enrichment (6-mer frequency, TF over GST control). The binding signal is 1.25 fold enrichment (6-mer frequency, TF over GST control) with ETS2; 1.13 fold enrichment (6-mer frequency, TF over GST control) with SPDEF; 1.3 fold enrichment (6-mer frequency, TF over GST control) with ETV7; 1.17 fold enrichment (6-mer frequency, TF over GST control) with ELF5; 1.14 fold enrichment (6-mer frequency, TF over GST control) with ETV3; 1.16 fold enrichment (6-mer frequency, TF over GST control) with ETV6.
